Results filed as inconclusive are left out. A call without a number means that no potency is given here. The source made the active and inactive calls. The call rests on the fitted dose curve; in most records, active means well fitted inhibition curve with a large enough effect; inconclusive means small, poorly fitted or top-dose-only effect, or effect the other way; inactive means no such curve, though single readings can be large or run the other way.
assay: Quantitative high throughput screen for delayed death inhibitors of the malarial parasite plastid, 96 hour incubation (AID 488745); conditions: Plasmodium falciparum growth; series mostly up to 28.7 µM; further: nearly all actives have a fitted effect of over 70% in size
From the text: NIH Molecular Libraries Probe Production Network [MLPCN]
NIH Chemical Genomics Center [NCGC]
Assay Provider: David Fidock and Eric Ekland, Columbia University
The goal of this screen is to discover new antimalarial compounds that act by inhibiting the development of the apicoplast in the malarial parasite Plasmodium falciparum. The biochemical processes that make this organelle essential for erythrocytic stage parasites are not well understood. However, antibiotics such as azithromycin and tetracycline, which target the apicoplast translational machinery, have a potent antimalarial effect.
We have developed a cell-based assay that measures parasite growth based on the expression of an integrated copy of a firefly luciferase reporter. To detect small molecules that cause this 'delayed death' phenotype, erythrocytes infected with the luciferase-expressing parasites were incubated with compounds for either one or two generations, corresponding to 48 and 96 hours, respectively. Compounds that inhibit parasite growth in the second generation, but not the first, should be enriched in antimalarials that target the apicoplast. Growth inhibition is detected by a decrease in luciferase activity
Four microliters of culture medium (RPMI 1640 with 0.5% w/v Albumax (GIBCO), 24 mM sodium bicarbonate and 10 ug/mL gentamycin) were dispensed by a Multi-drop Combi into white solid 1536-well plates (Grenier) and 23 nL compound was added by a pin tool. Four microliters of infected erythrocytes (2% hematocrit, 0.1% parasitemia final concentration) in culture medium were dispensed and the plates incubated for 96 hours at 37 C in 5% CO2. Two microliters of luciferase detection reagent was added and luminescence was detected by a ViewLux (PerkinElmer) reader
Potency means the concentration at half of the fitted maximal effect.

| Structure (SMILES) | Potency |
| --- | --- |
| C=CCN1CCC23c4c5ccc(O)c4O[C@H]2C(=O)CC[C@@]3(O)C1C5 (stereo not given in full) | inactive |
| CC1OC1P(=O)(O)O (stereo not given) | inactive |
| COc1cc(CC(C)N)c(OC)cc1I (stereo not given) | inactive |
| NNC(=O)c1ccc(O)cc1 | inactive |
| O=C1C=CC(=O)C=C1 | inactive |
| Cc1sc2ccccc2c1CC1=NCCN1 | inactive |
| CC12NC(Cc3ccccc31)c1ccccc12 (stereo not given) | inactive |
| CNc1ccc2oc(C[C@H]3O[C@@]4(CC[C@H]3C)O[C@H]([C@H](C)C(=O)c3ccc[nH]3)[C@H](C)C[C@H]4C)nc2c1C(=O)O | 0.104 µM (active) |
| Oc1ccc2c3c1O[C@H]1c4oc5ccccc5c4C[C@@]4(O)C(C2)N(CC2CC2)CCC314 (stereo not given in full) | 7.38 µM (active) |
| c1ccc2c(N3CCNCC3)cccc2c1 | inactive |
| O=[N+]([O-])c1cc(O)c(O)c([N+](=O)[O-])c1 | inactive |
| NCCc1c[nH]c2ccc(C(N)=O)cc12 | inactive |
| C[Se]C[C@H](N)C(=O)O | inactive |
| OC1CCCCC1N1CCC(c2ccccc2)CC1 (stereo not given) | inactive |
| COC(=O)N1CCN(C(=O)Cc2ccc(Cl)c(Cl)c2)C(CN2CCCC2)C1 (stereo not given) | inactive |
| CCN(CC)c1ncnc2c1ncn2[C@@H]1O[C@H](COP(=O)(O)OP(=O)(O)C(Br)(Br)P(=O)(O)O)[C@@H](O)[C@H]1O | inactive |
| C[N+]1(C)CCC(OC(=O)C(c2ccccc2)c2ccccc2)CC1 | 2.08 µM (active) |
| C[C@H](N)CN1CCc2ccc(Br)cc21 | inactive |
| NCCc1ccc(S(=O)(=O)F)cc1 | inactive |
| NC(Cc1ccc(N(CCCl)CCCl)cc1)C(=O)O (stereo not given) | 14.7 µM (active) |

| Structure (SMILES) | Potency |
| --- | --- |
| CCCN(CCC)C1CCc2cccc(O)c2C1 (stereo not given) | inactive |
| O=[N+]([O-])c1ccc2nc(N3CCNCC3)ccc2c1 | inactive |
| CC1(C(=O)O)C2CCC(O2)C1(C)C(=O)O (stereo not given) | 3.29 µM (active) |
| COc1ccc2[nH]cc(CCN)c2c1 | inactive |
| C#CCN[C@H](C)Cc1ccccc1 | inactive |
| N[C@@H](CCl)C(=O)O | inactive |
| O=P(O)(O)C(Cl)(Cl)P(=O)(O)O | inactive |
| CCn1cnc2c(Nc3cccc(Cl)c3)nc(N[C@@H]3CCCC[C@@H]3N)nc21 | 0.208 µM (active) |
| CC(N)[C@H](O)c1ccc(O)c(O)c1 (stereo not given in full) | inactive |
| COc1ccc(OC)c(C(O)C(C)N)c1 (stereo not given) | inactive |
| NC(=O)CI | inactive |
| NCC(O)c1cc(O)c(O)cc1F (stereo not given) | inactive |
| CN1C2CCC1CC(OC(c1ccccc1)c1ccc(Cl)cc1)C2 (stereo not given) | 0.147 µM (active) |
| CCCCCCC(C)(C)c1ccc([C@@H]2C[C@H](O)CC[C@H]2CCCO)c(O)c1 | 4.65 µM (active) |
| C/C(O)=C(\C#N)C(=O)Nc1cc(Br)ccc1Br | inactive |
| Clc1ccc(N2CC3CCC(C2)N3)nn1 | inactive |
| CC(Cc1ccc(OCC(=O)O)cc1)NCC(O)c1cccc(Cl)c1 (stereo not given) | inactive |
| CN1CCc2cccc(Cl)c2CC1 | inactive |
| CCCN(CCC)CCc1ccc(O)c(O)c1 | inactive |
| C[N+]1(C)CCN(c2ccccc2)CC1 | inactive |
